HCMV inh – blocks human cytomegalovirus replication. activity change, negative = inhibition, % at 57.5 µM. HFF cells, HCMV-luciferase reporter, 72 h; active compounds read low. hit rate 4.5% among 410,000; in the data active = activity change below about -60%; inconclusive = no clear call, values can overlap the other calls; inactive = above about -39%
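After 16 h attachment at 37C, HFF cells received test compound and HCMV-luciferase (1 PFU/cell); reporter luminescence read 72 h later, data normalized against buffer-only and known inhibitor Salinomycin.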
LASV entry inh – Lassa virus entry inhibition. Lassa virus pseudotype entry inhibition, cell reporter. Potency, µM (titrated, usually from 37.9 µM), for the others: at the highest dose activity change, negative = inhibition, most hits filed as inhibitors. hit rate 1.2% among 300,000. AID 540256; calls by dose curve; tested in HEK293 cells; also: potency is read from the fitted curve at half-maximal effect; nearly all actives have a fitted effect of over 50% in size
FMDV antiviral – antivirals against foot and mouth disease virus. FMDV antiviral cell-based qHTS. hit rate 1.2% among 410,000. Potency, µM (titrated, usually from 57.9 µM), for the others: at the top dose activity change, negative = inhibition, hits mostly inhibitors. AID 1159524; calls by dose curve; tested in HEK293T cells; also: read-out not given here; potency is read from the fitted curve at half-maximal effect; nearly all actives have a fitted effect of over 45% in size
MARV entry inh – inhibitors of Marburg virus binding or cell entry | Marburg virus pseudotyped entry inhibition, cell reporter | Potency, µM (top dose mostly 37.8 µM), inactives show at the highest dose activity change, negative = inhibition, most hits filed as inhibitors | hit rate 1.8% among 300,000 | AID 540276; calls by dose curve; tested in HEK293 cells; also: potency is read from the fitted curve at half-maximal effect
HCV inh – blocks hepatitis C virus | Huh7.5.1 HCVcc-Cre infection, luciferase reporter, 44 h | Potency, µM (highest dose often 41.8 µM), for the others: top-dose activity change, negative = inhibition, usual class: inhibitors | hit rate 3.4% among 340,000 | AID 651820; active = well fitted inhibition curve with a large enough effect; inconclusive = small, poorly fitted or top-dose-only effect, or another doubt; inactive = no such curve, though single readings can be large or run the other way; also: potency is read from the fitted curve at half-maximal effect
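Seed cells (1,000/well) for 4 h; treat with compound and infect with HCVcc-Cre, moi about 0.5. Incubate 44 h, then detect luciferase activity.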
* = called active by the depositor; [ ] = dose if it differs, or a comment. Rows were chosen to be rich in hits. Some 7.9% of all compounds tested hit in one or more screens of this group. % is scaled to controls: 0 for no effect and ±100 for the full control effect.

Screening CC1CCC(C(C)C)C(OCC(O)CN2CCN(Cc3ccccc3)CC2)C1 (stereo not given) returned HCMV inh inconclusive, LASV entry inh 8.9µM*, FMDV antiviral inconclusive, MARV entry inh inconclusive and HCV inh inconclusive.
CN(C)S(=O)(=O)c1cccc(C(=O)NCCc2ccccc2)c1 was read as HCMV inh 23, LASV entry inh inconclusive, FMDV antiviral inconclusive, MARV entry inh inconclusive and HCV inh -12%.
CC(C)c1ccc2[nH]c3c(c2c1)CCC/C3=N\NC(=O)c1ccncc1 was read as HCMV inh -16, LASV entry inh inconclusive, FMDV antiviral inconclusive, MARV entry inh inconclusive and HCV inh 0.35µM*.
For C=CCc1cc(Cl)ccc1OCCOCCNCCOC the results were HCMV inh 8, LASV entry inh -12%, FMDV antiviral -18%, MARV entry inh inconclusive and HCV inh inconclusive.
Screening Cc1cccc(OCC(=O)N2CCN(C(=O)c3ccc([N+](=O)[O-])cc3)CC2)c1 returned HCMV inh -61*, LASV entry inh 6%, FMDV antiviral -16%, MARV entry inh -15%[46.1 µM] and HCV inh -7%.
For Cc1ccc2c(c1)/C(=C/c1ccccc1C)C(=O)N2 the results were HCMV inh 9, LASV entry inh inconclusive, FMDV antiviral -22%, MARV entry inh 11µM* and HCV inh -24%.
For C=C1C[C@H]2[C@@H]3C=C(C)C4=CC(=O)CC[C@]4(C)[C@H]3CC[C@]2(C)[C@@]1(OC(C)=O)C(C)=O the results were HCMV inh -18, FMDV antiviral inconclusive and HCV inh inconclusive.
`O=C(Nc1nnc(S(=O)(=O)N2CCCc3ccccc32)s1)c1ccc(Cl)cc1` gave HCMV inh -15, LASV entry inh 8%[46.1 µM] and FMDV antiviral 0%.
`Nc1nonc1C(=O)NCCNCc1c(OCc2ccccc2F)ccc2ccccc12` gave HCMV inh 6, LASV entry inh inconclusive, FMDV antiviral inconclusive, MARV entry inh inconclusive and HCV inh 14µM*.
CC(CCN1CCCCc2nc(C)c(C)cc21)=NO[C@@H](C)c1cn([C@H](CO)Cc2ccccc2)nn1 was read as MARV entry inh -12%[14.2 µM].
CCc1ccccc1NC(=O)CSC1=Nc2ccccc2C2=NC(Cc3ccccc3)C(=O)N12 (stereo not given) was read as HCMV inh -30, LASV entry inh -26%[46.1 µM] and FMDV antiviral -9%.
For Cc1ccc(CSc2ncc(Cl)c(C(=O)Nc3nc4ccc(C)cc4s3)n2)cc1 the results were HCMV inh 11, LASV entry inh 11%[46.1 µM], FMDV antiviral -7% and MARV entry inh -6%[46.1 µM].
Screening COc1ccccc1-c1cc2c(Nc3ccc(NC(C)=O)cc3)nccc2[nH]1 returned HCMV inh -5.
Screening COc1ccc(C(C#N)N2CCC(c3ccccc3)=N2)cc1 (stereo not given) returned HCMV inh -73*, LASV entry inh 3%[46.1 µM], FMDV antiviral 2%, MARV entry inh inconclusive and HCV inh 17%.
Screening Cn1c(=O)c2sccc2n2c(CCCC(=O)Nc3ccc(Oc4ccccc4)cc3)nnc12 returned HCMV inh -65*, LASV entry inh -9%[46.1 µM] and FMDV antiviral inconclusive.
`Cc1c(Cl)cccc1NC(=O)N1CCCN(c2nc(-c3ccccc3)ns2)CC1` gave HCMV inh -70*, LASV entry inh inconclusive, FMDV antiviral inconclusive, MARV entry inh inconclusive and HCV inh inconclusive.
`O=[N+]([O-])c1ccc(NNC(=S)Nc2ccccc2)cc1` gave LASV entry inh -1%, FMDV antiviral -1%, MARV entry inh inconclusive and HCV inh 11µM*.
Screening COc1ccc(C(=O)NCCN2CCCC2)cc1 returned HCMV inh 36, LASV entry inh -4%, FMDV antiviral -8%, MARV entry inh -17% and HCV inh -3%.
CNC[C@H](Cc1ccccc1)NC[C@@H](Cc1cccc2ccccc12)NCCc1ccc(C)cc1 was read as HCMV inh inconclusive, FMDV antiviral -28% and HCV inh 14%.
`Cc1cc(N2CCN(c3nc(-c4ccc([N+](=O)[O-])cc4)cs3)CC2)c2ccccc2n1` gave HCMV inh -23, LASV entry inh inconclusive, FMDV antiviral inconclusive, MARV entry inh 11µM* and HCV inh 6.3µM*.
For CCOc1ccc2c(c1)c(=O)c(S(=O)(=O)c1ccccc1)cn2CC(=O)Nc1ccccc1OC the results were HCMV inh 50, LASV entry inh -22%[46.1 µM], FMDV antiviral 17% and MARV entry inh -16%[46.1 µM].
Screening COCCNc1oc(/C=C/c2ccc(F)cc2)nc1C#N returned HCMV inh -22, LASV entry inh 6%[46.1 µM], FMDV antiviral 24% and MARV entry inh inconclusive.
